# Test results: PubChem BioAssay (Tox21)
# “And” between values parts separate entries of the source, which are not always exact repeats. Equal values may be shown once. Where a structure was tested more than once in an assay, its records may differ in their call. The source made the active and inactive calls. Entries that show only a call come without a potency. Unless noted, calls come from the whole dose curve; as a rule, active = well fitted curve in the direction sought with a large enough effect in the repeat runs; inconclusive = weak or mixed curves; inactive = no such curve, though single readings can be large; an effect the other way counts as inactive or inconclusive.
# Key:
# [1] = qHTS assay to identify small molecule antagonists of the glucocorticoid receptor (GR) signaling pathway - cell viability counter screen (AID 720693); note: nearly all actives have a fitted effect of over 55% in size
# [2] = qHTS assay for identifying genotoxic compounds that show differential cytotoxicity against isogenic chicken DT40 cell lines with known DNA damage response pathways - wild type cell line (AID 743012); note: nearly all actives have a fitted effect of over 60% in size; note: potency is the fitted concentration of half-maximal effect
# Outline: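 Endpoint: CellTiter-Glo luminescence, 30 min RT. Cells: wild type DT40, 300/well. Exposure: compounds in DMSO, 40 h, 37 C/5% CO2, after ~0.5 h pre-incubation.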
# [3] = qHTS assay for identifying genotoxic compounds that show differential cytotoxicity against isogenic chicken DT40 cell lines with known DNA damage response pathways - Rev3 mutant cell line (AID 743014); note: nearly all actives have a fitted effect of over 55% in size; note: potency is the fitted concentration of half-maximal effect
# [4] = qHTS assay for identifying genotoxic compounds that show differential cytotoxicity against isogenic chicken DT40 cell lines with known DNA damage response pathways - Rad54/Ku70 mutant cell line (AID 743015); note: nearly all actives have a fitted effect of over 60% in size; note: potency is the fitted concentration of half-maximal effect
# [5] = qHTS assay to identify small molecule antagonists of the androgen receptor (AR) signaling pathway - cell viability counter screen (AID 743033; note: nearly all actives have a fitted effect of over 45% in size)
# [6] = qHTS assay to identify small molecule antagonists of the androgen receptor (AR) signaling pathway using the MDA cell line - cell viability counter screen (AID 743041; note: nearly all actives have a fitted effect of over 45% in size)
# Outline: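 Cytotoxicity counter screen: MDA-kb2 AR-luc cells, compound + R1881, 16 h, 37C, 0% CO2; CellTiter-Fluor added at 15.5 h, fluorescence read after 30 min.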
# [7] = qHTS assay to identify small molecule antagonists of the thyroid receptor (TR) signaling pathway - cell viability counter screen (AID 743064); note: nearly all actives have a fitted effect of over 50% in size; note: potency is the fitted concentration of half-maximal effect
# Outline: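 In-well cytotoxicity read by CellTiter-Fluor (30 min, 37 C) following 23.5 h exposure of GH3 cells bearing a TRE-luciferase sensor. Compounds were added alongside 1 nM (final) T3 to drive TR transactivation.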
# [8] = qHTS assay to identify small molecule antagonists of the thyroid receptor (TR) signaling pathway (AID 743065); note: series mostly up to about 70 µM; nearly all actives have a fitted effect of over 55% in size
# Outline: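 GH3.TRE-Luc rat pituitary cells (two TREs driving luciferase) were dosed with compound, then stimulated with 1 nM T3 (final) for 23.5 h at 37 C. ONE-Glo luminescence was the read-out, with CellTiter-Fluor fluorescence as the cytotoxicity counter-screen.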
# [9] = tested on: thyroid hormone receptor (rat, GH3 cells); experiment: qHTS assay to identify small molecule agonists of the thyroid receptor (TR) signaling pathway (AID 743066; calls by dose curve; note: potency is the fitted concentration of half-maximal effect)
# [10] = biological target: Estrogen receptor (Homo sapiens) (UniProt P03372); experiment: qHTS assay to identify small molecule antagonists of the estrogen receptor alpha (ER-alpha) signaling pathway (AID 743069; active = well fitted curve in the direction sought with a large enough effect in the signal ratio in the repeat runs, not every such curve was filed as active; inconclusive = weak or mixed curves, or effect the other way; inactive = no such curve, though single readings can be large or run the other way; the % refers to the signal ratio; note: potency is the fitted concentration of half-maximal effect)
# Outline: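 Beta-lactamase FRET fluorescence is read after 2 hr at room temperature with LiveBLAzer B/G substrate. Before that, ER-alpha-bla HEK293 cells sit 4 hr after plating, then receive compound plus 17beta-estradiol and incubate 18 hr at 37C.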
# [11] = qHTS assay to identify small molecule antagonists of the estrogen receptor alpha (ER-alpha) signaling pathway - cell viability counter screen (AID 743074; calls by dose curve;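 note: HEK293 cells carrying ER-alpha-UAS-bla reporter stimulated with 17beta-estradiol; nearly all actives have a fitted effect of over 45% in size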)
# [12] = biological target: Estrogen receptor (Homo sapiens) (UniProt P03372); experiment: qHTS assay to identify small molecule agonists of the estrogen receptor alpha (ER-alpha) signaling pathway (AID 743075; calls by dose curve;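 note: HEK293 GripTite cells with ER-alpha and UAS-driven beta-lactamase reporter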)
# [13] = biological target: Estrogen receptor (Homo sapiens) (UniProt P03372); experiment: qHTS assay to identify small molecule agonists of the estrogen receptor alpha (ER-alpha) signaling pathway using the BG1 cell line (AID 743079); note: nearly all actives have a fitted effect of over 20% in size; note: potency is the fitted concentration of half-maximal effect
# [14] = qHTS assay to identify small molecule antagonists of the estrogen receptor alpha (ER-alpha) signaling pathway using the BG1 cell line (AID 743080; calls by dose curve;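 note: BG1 cells stimulated with 17beta-estradiol alongside compound; series mostly up to about 70 µM; nearly all actives have a fitted effect of over 25% in size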)
# Outline: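 After 5 days in phenol-red-free 10% charcoal-stripped FBS medium, BG1-Luc-4E2 cells were seeded, left 24 h at 37 C, co-treated with compounds and 17beta-estradiol for 21.5 h, then assayed for viability and luciferase.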
# [15] = qHTS assay to identify small molecule antagonists of the estrogen receptor alpha (ER-alpha) signaling pathway using the BG1 cell line - cell viability counter screen (AID 743081);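 note: compound given together with 17beta-estradiol as the ER stimulus; series mostly up to about 70 µM; nearly all actives have a fitted effect of over 45% in size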
# [16] = biological target: Aromatase (Homo sapiens) (UniProt P11511); experiment: qHTS assay to identify aromatase inhibitors (AID 743083); note: series mostly up to about 70 µM; nearly all actives have a fitted effect of over 55% in size
# [17] = biological target: Androgen receptor (Homo sapiens) (UniProt P10275); experiment: qHTS assay to identify small molecule antagonists of the androgen receptor (AR) signaling pathway (AID 743035; active = well fitted inhibition curve with a large enough effect in the signal ratio in the repeat runs, not every such curve was filed as active; inconclusive = weak or mixed curves, or effect the other way; inactive = no such curve, though single readings can be large or run the other way; the % refers to the signal ratio; note: potency is the fitted concentration of half-maximal effect)
# Outline: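 R1881 agonist challenge of a HEK293 UAS-beta-lactamase AR reporter line in the presence of compound (16 h, 37C); signal taken as FRET fluorescence after 2 h with LiveBLAzer B/G substrate at room temperature.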
# [18] = biological target: Androgen receptor (Homo sapiens) (UniProt P10275); experiment: qHTS assay to identify small molecule agonists of the androgen receptor (AR) signaling pathway (AID 743036; active = well fitted activation curve with a large enough effect in the signal ratio in the repeat runs, with a control signal flat, not every such curve was filed as active; inconclusive = weak or mixed curves, or effect the other way; inactive = no such curve, though single readings can be large or run the other way; the % refers to the signal ratio)
# Outline: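 Activation was read as beta-lactamase FRET signal from LiveBLAzer B/G substrate, added for 2 h at room temperature. Before that, GeneBLAzer AR-UAS-bla GripTite (HEK293) cells had 16 h compound exposure at 37C.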
# [19] = biological target: Androgen receptor (Homo sapiens) (UniProt P10275); experiment: qHTS assay to identify small molecule agonists of the androgen receptor (AR) signaling pathway using the MDA cell line (AID 743040; note: nearly all actives have a fitted effect of over 20% in size)
# Outline: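 Luciferase read-out, ONE-Glo, 30 min RT. Cells: MDA-kb2 AR-luc, MMTV promoter with AR and GR response elements. Compound exposure 16 h, 37C, 0% CO2, after 5 h pre-incubation. qHTS agonist mode.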
# [20] = biological target: Androgen receptor (Homo sapiens) (UniProt P10275); experiment: qHTS assay to identify small molecule antagonists of the androgen receptor (AR) signaling pathway using the MDA cell line (AID 743042; note: nearly all actives have a fitted effect of over 55% in size; note: potency is the fitted concentration of half-maximal effect)
# Outline: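 MDA-kb2 breast carcinoma cells carrying MMTV-luciferase (AR/GR responsive) were co-treated with compounds and the agonist R1881 for 16 h at 37C. Inhibition read as ONE-Glo luminescence; CellTiter-Fluor fluorescence measured in parallel for cytotoxicity.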
# Sequence of Estrogen receptor (Homo sapiens) (P03372 whole entry, looked up): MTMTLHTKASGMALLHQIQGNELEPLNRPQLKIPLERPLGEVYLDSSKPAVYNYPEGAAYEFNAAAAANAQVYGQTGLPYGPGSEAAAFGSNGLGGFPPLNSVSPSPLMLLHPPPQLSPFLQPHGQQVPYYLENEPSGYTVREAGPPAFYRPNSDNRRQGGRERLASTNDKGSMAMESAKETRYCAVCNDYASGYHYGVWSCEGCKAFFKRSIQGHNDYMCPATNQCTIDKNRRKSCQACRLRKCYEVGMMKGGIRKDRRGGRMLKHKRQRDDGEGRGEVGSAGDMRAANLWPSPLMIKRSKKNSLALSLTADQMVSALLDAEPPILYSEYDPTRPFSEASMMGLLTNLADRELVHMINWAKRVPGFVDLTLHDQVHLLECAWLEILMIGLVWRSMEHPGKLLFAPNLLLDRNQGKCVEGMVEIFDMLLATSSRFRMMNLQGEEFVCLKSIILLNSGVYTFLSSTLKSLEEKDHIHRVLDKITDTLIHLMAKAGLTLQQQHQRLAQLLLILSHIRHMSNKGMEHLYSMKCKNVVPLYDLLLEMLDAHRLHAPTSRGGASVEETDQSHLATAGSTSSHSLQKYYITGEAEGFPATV
# Sequence of Aromatase (Homo sapiens) (P11511 whole entry, looked up): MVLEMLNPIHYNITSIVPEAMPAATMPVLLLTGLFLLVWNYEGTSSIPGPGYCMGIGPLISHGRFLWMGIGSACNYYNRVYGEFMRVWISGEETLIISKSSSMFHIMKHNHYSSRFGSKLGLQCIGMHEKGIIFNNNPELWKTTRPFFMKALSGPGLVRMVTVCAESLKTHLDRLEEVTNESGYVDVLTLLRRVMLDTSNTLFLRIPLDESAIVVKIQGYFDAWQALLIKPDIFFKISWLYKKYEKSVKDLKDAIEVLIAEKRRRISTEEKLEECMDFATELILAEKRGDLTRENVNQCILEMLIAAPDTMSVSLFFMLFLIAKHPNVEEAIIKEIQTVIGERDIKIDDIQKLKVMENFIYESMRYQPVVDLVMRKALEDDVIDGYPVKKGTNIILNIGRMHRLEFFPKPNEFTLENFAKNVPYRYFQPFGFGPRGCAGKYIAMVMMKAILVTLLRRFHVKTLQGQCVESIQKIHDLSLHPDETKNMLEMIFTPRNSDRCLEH
# Sequence of Androgen receptor (Homo sapiens) (P10275 whole entry, looked up): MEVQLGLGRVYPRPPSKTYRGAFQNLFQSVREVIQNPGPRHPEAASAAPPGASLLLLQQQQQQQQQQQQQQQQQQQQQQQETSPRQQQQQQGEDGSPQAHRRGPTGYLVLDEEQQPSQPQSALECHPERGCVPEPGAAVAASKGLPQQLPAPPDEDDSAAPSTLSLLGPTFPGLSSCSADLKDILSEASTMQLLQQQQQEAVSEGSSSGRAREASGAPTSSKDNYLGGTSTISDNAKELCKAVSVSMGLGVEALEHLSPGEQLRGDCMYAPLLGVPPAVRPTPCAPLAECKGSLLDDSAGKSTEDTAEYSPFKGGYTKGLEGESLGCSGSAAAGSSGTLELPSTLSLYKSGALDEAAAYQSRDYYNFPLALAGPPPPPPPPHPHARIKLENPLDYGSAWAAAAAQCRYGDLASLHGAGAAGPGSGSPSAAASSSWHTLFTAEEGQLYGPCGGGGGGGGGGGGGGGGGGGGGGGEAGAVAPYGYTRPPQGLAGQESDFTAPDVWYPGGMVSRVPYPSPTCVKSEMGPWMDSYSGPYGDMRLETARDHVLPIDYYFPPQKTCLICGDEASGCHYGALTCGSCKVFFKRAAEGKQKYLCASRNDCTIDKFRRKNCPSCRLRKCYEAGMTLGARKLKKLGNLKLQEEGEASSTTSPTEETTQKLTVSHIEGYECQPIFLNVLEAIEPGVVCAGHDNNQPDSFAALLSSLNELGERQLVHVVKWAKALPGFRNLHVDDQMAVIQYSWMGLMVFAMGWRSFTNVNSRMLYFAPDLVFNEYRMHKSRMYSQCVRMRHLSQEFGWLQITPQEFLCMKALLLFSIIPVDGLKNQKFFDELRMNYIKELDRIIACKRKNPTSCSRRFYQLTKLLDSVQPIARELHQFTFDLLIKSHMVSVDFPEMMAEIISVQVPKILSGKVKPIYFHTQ
Compound,Potency [1],Potency [2],Potency [3],Potency [4],outcome [5],outcome [6],Potency [7],Potency [8],Potency [9],Potency [10],outcome [11],outcome [12],Potency [13],outcome [14],outcome [15],Potency [16],Potency [17],outcome [18],outcome [19],Potency [20]
Oc1c(Br)cc(Br)cc1Br,inactive,inactive,inactive,inactive,inactive,inactive,inactive,inactive,inactive,inactive and 61.8 µM [inconclusive] (active),inactive,inactive,inactive,inactive,inactive,inactive,–,–,–,–
COC(C)(C)CCCC(C)C/C=C/C(C)=C/C(=O)OC(C)C (configuration not stated),inactive,29.8 µM (active) and inactive,inactive,inactive,inactive,inactive,inactive,inactive,inactive,–,inactive,–,–,–,inactive,inactive,inactive,inactive,inactive,inactive
OCCCCO,inactive,inactive,inactive,inactive,inactive,inactive,inactive,inactive,inactive,–,inactive,–,–,–,inactive,inactive,–,–,–,–
COC(=O)Nc1cccc(OC(=O)Nc2cccc(C)c2)c1,inactive,inactive,inactive,inactive,inactive,inactive,inactive,inactive,inactive,–,inactive,–,–,–,inactive,inactive,–,–,–,–
Cc1cc(Cl)ccc1OC(C)C(=O)O (configuration not stated),inactive,inactive,inactive,inactive,inactive,inactive,inactive,inactive,inactive,inactive,inactive,inactive,inactive,inactive,inactive,inactive,–,–,–,–
CCOP(=S)(OCC)Oc1ccc([N+](=O)[O-])cc1,inactive,inactive,inactive,inactive,inactive,inactive,inactive,inactive,inactive,–,inactive,–,–,–,inactive,inactive,–,–,–,–
Cc1ccc(N)cc1,inactive,inactive,inactive,inactive,inactive,inactive,inactive,inactive,inactive and 77 µM (active),–,inactive,–,–,–,inactive,inactive,–,–,–,–
O=C(O)C(Br)Br,inactive,inactive,inactive,inactive,inactive,inactive,–,inactive,inactive,inactive,inactive,inactive,inactive,inactive,inactive,inactive,–,–,–,–
Nc1cccc(Cl)c1,inactive,inactive,inactive,inactive,inactive,inactive,inactive,inactive,inactive,inactive,inactive,inactive,inactive,inactive,inactive,inactive,–,–,–,–
CC12CC1(C)C(=O)N(c1cc(Cl)cc(Cl)c1)C2=O (configuration not stated),inactive,inactive,24.3 µM (active),inactive,inactive,inactive,–,inactive,inactive,–,inactive,–,–,–,inactive,inactive,6.14 µM (active) and 3.89 µM (active),inactive,inactive,19.3 µM (active) and 9.69 µM (active)
CN(C)CCC#N,inactive,inactive,inactive,inactive,inactive,inactive,inactive,inactive,inactive,inactive,inactive,inactive,inactive,inactive,inactive,inactive,–,–,–,–
Cc1cccc(N)c1C,inactive,inactive,inactive,inactive,inactive,inactive,inactive,inactive,inactive,inactive,inactive,inactive,inactive,inactive,inactive,inactive,–,–,–,–
COP(=S)(OC)Oc1ccc(SC)c(C)c1,inactive,54.5 µM (active),inactive,inactive and 61.1 µM (active),inactive,inactive,inactive,inactive,inactive,inactive,inactive,inactive,48 µM (active),inactive,inactive,inactive,–,–,–,–
Sc1ccccc1,inactive,inactive,inactive,inactive,inactive,inactive,inactive,inactive,inactive,inactive,inactive,inactive,inactive,inactive,inactive,inactive,–,–,–,–
CNCC(O)c1ccc(O)cc1 (configuration not stated),inactive,inactive,inactive,inactive,inactive,inactive,–,inactive,inactive,inactive,inactive,inactive,inactive,inactive,inactive,inactive,–,–,–,–
CC(C)CCCCCCOC(=O)c1ccccc1C(=O)OCCCCCCC(C)C,inactive,inactive,inactive,inactive,inactive,inactive,inactive,inactive,inactive,inactive,inactive,inactive,inactive,inactive,inactive,inactive,–,inactive,inactive,inactive
Nc1ccc(N)cc1,inactive,54.7 µM (active),19.4 µM (active) and 54.5 µM (active),26.6 µM (active) and 21.8 µM (active),inactive,inactive,inactive and 30.8 µM (active),inactive,inactive,–,inactive,–,–,–,inactive,inactive,–,–,–,–
C=CC(=O)OCCCCCC(C)C,inactive,inactive,inactive,inactive,inactive,inactive,inactive,inactive,inactive,inactive,inactive,inactive,80.9 µM (active) and inactive,inactive,inactive,inactive,inactive,inactive,inactive,inactive
